Assay results reported in PubChem BioAssay AID651664 (NMMLSC, 2012).
The campaign covered roughly 1,800 compounds. Fewer than 10 were called active.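 Rule for the calls: active = inhibition of granule release above a set limit; inactive = the rest.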 The list is a sample of the results.

experiment: inhibitors of lytic granule exocytosis, flow cytometry, TALL-104 cells, validation set (AID 651664); settings: TALL-104 LAMP-1 externalization, at 15.2 µM, active compounds read high, stimulated with thapsigargin and PMA

inhibition, active:
Cc1cccc(CC(Cc2nc3ccccc3[nH]2)c2nc3ccccc3[nH]2)c1 (stereo not drawn) 94.4%

inhibition, inactive:
COC(=O)C1=CN(CCCN2CCCC2=O)C=C(C(=O)OC)C1c1ccccc1C(F)(F)F 3.5%
Cc1cnc(NC(=O)c2ccc3c(c2)C(=O)N(Cc2ccco2)C3=O)s1 -1.3%
CCOc1ccccc1NC(=O)c1ccc(S(=O)(=O)N2CCOCC2)cc1 -1.3%
CC1(C)Cc2c(sc3ncn4nc(-c5ccco5)nc4c23)CO1 -1.3%
Cc1nc2cc(S(=O)(=O)N3CCC(C(=O)O)CC3)ccc2n1C1CCCC1 -3.7%
CCOC1(OCC)N=C(N)C2(C#N)C(c3cccc(C)c3)C12C#N (stereo not drawn) -0.4%
Cc1cccc(N2CCN(CC(=O)Nc3ccc(-n4cnnn4)cc3)CC2)c1C -0.6%
C=CCn1c(-c2cccs2)nc2nc3ccccc3nc21 -2.3%
O=C(Nc1cc(C(F)(F)F)ccc1N1CCOCC1)c1cccnc1Cl -2.8%
COCCCNC(=O)C1CCC(=O)N1Cc1ccccc1Cl (stereo not drawn) 0.7%
OCCSc1ncnc2c1oc1ccccc12 -1.3%
O=C(Nc1ccccc1)N1CCN(c2ccccn2)CC1 -1.4%
Cc1ccc(C(=O)NC(=S)Nc2ccc(-c3cc4ccccc4oc3=O)cc2)c(C)c1 -0.7%
O=c1[nH]c(CO)nc2c1oc1ccccc12 -3.5%
CCS(=O)(=O)N1CCCC(C(=O)NC2CCCCC2C)C1 (stereo not drawn) 0.3%
Cc1ccc(Cl)cc1NC(=O)CSC(N)=O -3%
CC(=O)N1CCc2cc(NS(=O)(=O)c3cccs3)ccc21 -1.2%
O=C1c2ccccc2NC(c2cnc3ccccc3n2)N1O (stereo not drawn) -0.6%
CC1=NC(=O)C(N=Nc2ccccc2)N1c1ccccc1 (stereo not drawn) -2.8%
COc1ccccc1N(C(=O)c1ccco1)C(C(=O)NC1CCCC1)c1cccnc1 (stereo not drawn) -0.8%
O=C(O)CCCCCNC(=O)Nc1ccc2c(c1)OCCO2 -3.4%
COc1cc(CC(=O)OCC(=O)c2ccc3c(c2)OCCO3)cc(OC)c1OC 0.6%
Fc1ccccc1/C=N/Nc1nn[nH]n1 -1.6%
O=C(CN1CCN(c2cccc(C(F)(F)F)c2)CC1)Nc1cccc(C(F)(F)F)c1 -3.2%
Cc1ccccc1OCC(=O)Nc1cccc(NC(=O)c2ccco2)c1 1.8%
Cc1noc(NS(=O)(=O)c2ccc(NC(=O)Nc3ccc(Cl)c(Cl)c3)cc2)c1C 0%
COP(C)(=O)c1c(C)nn(-c2ccccc2)c1C (stereo not drawn) -2.1%
COCCN1CN(S(=O)(=O)c2ccc(Cl)cc2)c2nc3ccccc3nc21 -1.9%
CCOC(=O)c1sc2nc(CC(=O)OC)nc(NCCN3CCOCC3)c2c1C -2.4%
Cc1csc(NC(=O)Cc2coc3cc(C)c(C(C)C)cc23)n1 -2.3%
Cc1ccc(NC(=O)c2cc(S(=O)(=O)Nc3ccc(C)cc3)cs2)cc1 0.6%
COC(=O)C1CCN(c2cc(=O)n(C3CCCCC3)c(=O)[nH]2)CC1 5.6%
c1ccc2nc(-c3nc4ccccc4[nH]3)ccc2c1 0.9%
O=C1c2ccccc2C(=O)N1SC1CCCCC1 -1.8%
CCc1nn(-c2ccccc2)c2c1-c1cc(OC)c(OC)cc1C1(N2)C(=O)Nc2ccccc21 (stereo not drawn) -0.7%
CCOc1ccc(CN(CCO)CCO)cc1[N+](=O)[O-] -2.2%
COc1cc(N)cc(NC(=O)c2ccncc2)c1 -0.4%
CO/N=C/C(=N\Nc1ccc(OC)cc1)C(=O)c1ccc(OC)cc1 0.7%
O=C(Cn1cnc2ccccc2c1=O)c1ccc2ccccc2c1 0%
CC(NC(=O)NCCCC(=O)O)(C(F)(F)F)C(F)(F)F 2%
COC(=O)CSc1ncnc2c1cnn2Cc1ccccc1 -0.5%
O=C(CSc1nnc(CNc2ccc(F)cc2)n1-c1ccccc1)N1CCOCC1 -4.6%
CC1CCCN(C(=O)C2CCN(CC3CC=CCC3)CC2)C1 (stereo not drawn) -1.1%
O=C(/C=C/Nc1cccc(C(F)(F)F)c1)c1ccc(Oc2ncccn2)cc1 -1%
COc1ccc(-c2sc(NC(=O)c3ccc(C)cc3)nc2-c2ccc([N+](=O)[O-])cc2)cc1 0.2%
CSc1nc(-c2ccc(Cl)cc2)nn1C(=O)c1ccco1 7%
CCOC(=O)c1c(NC(=O)Cc2cccs2)sc(C(=O)N2CCCCC2)c1C -4.7%
CC(C)c1ccc(NS(=O)(=O)c2ccc3[nH]cc(C(=O)N4CCC(C(N)=O)CC4)c(=O)c3c2)cc1 -0.7%
COc1ccc2c(c1OC)C(=O)N(c1cccc(C)c1)C2=O 1.1%
CC1(C)Cc2c(C#N)c(SCc3ccccc3)nc(N3CCOCC3)c2CO1 1.1%
COC(=O)CN1C(=O)C(O)(CC(=O)c2ccc(C)o2)c2ccccc21 (stereo not drawn) -1.9%
Cc1ccc(C(=O)Cn2cnc3ccccc3c2=O)cc1C 6.9%
O=C(NCc1nc2ccccc2[nH]1)c1cc2ccccc2oc1=O 6.1%
Cc1snc(S(=O)(=O)/C(C#N)=N/Nc2cccc(C(F)(F)F)c2)c1C#N 5.6%
Cc1nn2c(N)c(C#N)cnc2c1-c1ccc(Cl)cc1 2.5%
CCC(C)NC(=O)Cn1cccc1C(=O)c1ccccc1 (stereo not drawn) -0.2%
NC(=O)NC(=O)CSc1nc(-c2ccccc2)c(-c2ccccc2)n1CC1CCCO1 (stereo not drawn) 3.8%
CCOC(=O)c1c(C(C)(C)C)oc2ccc(O)cc12 1.3%
CCOc1cc(/C=N/n2cnnc2)cc(Br)c1O -0.7%
C=CCn1c(-c2ccco2)n[nH]c1=S -0.5%
O=C1C=C(N2CCN(C(=O)c3ccccc3)CC2)C2(CCCCC2)O1 -4.4%
O=C(/C=C/c1ccc([N+](=O)[O-])cc1)NCC1CCCO1 (stereo not drawn) -0.8%
CCC(CC)NC(=O)c1cc2c(C)nn(Cc3ccccc3Cl)c2s1 -0.5%
FC(F)(F)c1cccc(NC(=S)N2CCN(c3cccc(C(F)(F)F)c3)CC2)c1 -4.7%
Cc1cc2c(cc1C)NC(c1nc3ccccc3[nH]1)C1=C(CC(C)(C)CC1=O)N2 (stereo not drawn) -3.1%
COc1cccc(OC)c1C(=O)Nc1cc(C)on1 -2.4%
COc1ccc(-c2cn[nH]c2N)cc1OC 2.5%
O=C(/C=N/O)Nc1ccc(F)cc1 -2.8%
Clc1ccc(-c2nnnn2-c2ccc(Cl)c(Cl)c2)cc1Cl -0.4%
CCOC(=O)C1CCN(C(=O)CN(c2cc(OC)ccc2OC)S(=O)(=O)c2ccccc2)CC1 -2.6%
CCN(CC)C(=O)CSc1ncnc2c1nnn2-c1ccc(OC)cc1 -0.1%
O=c1[nH]n(-c2ncnc3c2cnn3-c2ccccc2)c(=O)c2ccccc12 -0.6%
O=C(Oc1ccccc1)N1CCN(c2ccc(F)cc2)CC1 6.6%
COC(=O)c1ccc(N2C(=O)CC(SCCN)C2=O)cc1 (stereo not drawn) -1.8%
Fc1cc2nc(-c3ccncc3)[nH]c2cc1F -0.1%
Nc1c(C(=O)NCC2CCCO2)sc(=S)n1-c1ccccc1 (stereo not drawn) 0.7%
Cc1ccc(-n2nc(C)c3cc(C(=O)O)sc32)cc1 5.6%
CCCCSC(=S)N(C)C1CCS(=O)(=O)C1 (stereo not drawn) -0.4%
CC12Cc3ccc4ccccc4c3C=C1C[N+](C)(C)C2 (stereo not drawn) -0.3%
N/C(=N\OS(=O)(=O)c1ccccc1)c1ccncc1 -2.3%
CN(C)c1ccc(-c2nnc(-c3ccc(S(=O)(=O)C(F)F)cc3)o2)cc1 -2%
c1nnnn1C12CC3CC(CC(C3)C1)C2 3.1%
CN1CC(=O)NC1=NC(=O)c1ccc(Cl)c(S(=O)(=O)N2CCCCCC2)c1 -1.1%
Cc1ccc(S(=O)(=O)N2CCOCC2)cc1C(=O)OCC(=O)N1CCc2ccccc2C1 -0.4%
N#Cc1ccc(C(=O)Nc2ccc(S(=O)(=O)NC3=NCCCCC3)cc2)cc1 4.4%
CC(=O)c1ccc(NC(=O)Nc2ccc(NS(=O)(=O)c3ccc(C)cc3)cc2)cc1 -2.9%
Cc1oc2nc(SCCCC(=O)NCCO)nc(N)c2c1C 2.7%
CCOC(=O)C(C)On1c(-c2ccccc2)nc2ccc([N+](=O)[O-])cc21 (stereo not drawn) 4.1%
CCCS(=O)(=O)N1CCCC(C(=O)NCCN(Cc2ccccc2)C(C)C)C1 (stereo not drawn) -0.7%
Cn1cnnc1Sc1cc(N2CCN(S(=O)(=O)c3ccc(Cl)c(Cl)c3)CC2)ccc1[N+](=O)[O-] 0.3%
COc1cccc(C(C(=O)NCc2ccco2)N(Cc2ccco2)C(=O)Cn2nnc3ccccc32)c1 (stereo not drawn) -3.7%
COc1ccc(S(=O)(=O)N(C)CC(=O)Nc2ccccc2C(F)(F)F)cc1OC -1.6%
Cc1occc1C(=O)NC(C)CCc1ccccc1 (stereo not drawn) 6.4%
CN(C)c1nc(SCc2ccccc2Cl)nc2c1CCCC2 -0.7%
CCOC(=O)c1ccc(N2C(=O)CC(C3CCCO3)C2=O)cc1 (stereo not drawn) 3.6%
Cc1cccc(/C(N)=N/OC(=O)CCCN2C(=O)c3ccccc3C2=O)c1 1.9%
COC(=O)c1ccc(CN2CCN(Cc3ccc(C(=O)OC)o3)CC2)o1 2.2%
O=C(CSc1nnc(-c2cccs2)n1-c1ccccc1)Nc1ccccc1 22.8%
CC(C)(C)NC(=O)Cc1ccc(S(=O)(=O)N2CCCC2)s1 -1.8%
Clc1ccc(/C=N/NC(=Nc2ccccc2)c2ccccn2)c(Cl)c1 1.5%
COc1ccc(N/N=C(/N=Nc2nc(C)cc(=O)[nH]2)c2ccccc2)cc1 3.7%
Clc1ccc(CON/C=N/c2ncnc3sccc23)cc1 -1.5%
O=C(CSc1ccccn1)N1CCN(C(=O)CSc2ccccn2)CC1 0.4%
COC(=O)c1ccccc1NC(=O)c1ccc(COc2ccc(C)c(C)c2)o1 -0.1%
CC1CCN(S(=O)(=O)c2ccc(F)c(C(=O)O)c2)CC1 3.9%
C/C(=N/OC(=O)c1ccc(F)cc1)c1ccc(C)cc1 0.7%
CC(=O)C(C)Oc1ncn(-c2ccccc2)n1 (stereo not drawn) -3%
